This is an account of results in PubChem BioAssay.

Follistatin-related protein 3 (Homo sapiens), sequence (O95633 whole entry, looked up): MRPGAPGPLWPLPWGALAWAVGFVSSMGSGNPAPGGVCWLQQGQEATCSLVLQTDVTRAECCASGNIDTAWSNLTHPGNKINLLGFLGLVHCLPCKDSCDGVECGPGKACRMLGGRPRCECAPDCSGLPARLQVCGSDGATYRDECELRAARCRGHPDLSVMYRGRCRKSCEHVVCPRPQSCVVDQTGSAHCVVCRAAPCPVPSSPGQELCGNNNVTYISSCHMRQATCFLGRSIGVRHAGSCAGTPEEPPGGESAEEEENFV

The experiment concerns the target Follistatin-related protein 3 (Homo sapiens) (UniProt O95633). The experiment is described as follows: FSTL3 binders on small-molecule microarrays, primary screen, biochemical, small-molecule microarray, 635 nm fluorescence (AID 1105).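 Note: score merges emission near 667 nm and signal to noise per printed spot across three slides.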 As to conditions: FSTL3 binding, higher = more signal.
In turn, `C#C[C@H](O[Si](C#CCCCCCC)(C(C)C)C(C)C)c1ccccc1` returned a composite z-score of -0.215. `C=CCNC(=O)[C@H]1[C@@H]2C(=O)O[C@@H](c3ccccc3)[C@@H](c3ccccc3)N2[C@@H](c2ccc(O)cc2)[C@]12C(=O)Nc1ccc(C#Cc3ccc(OC)cc3)cc12` gave a composite z-score of 1.21. The compound `[N-]=[N+]=NCc1ccccc1C[C@@]1(C(=O)NCc2ccccc2)N=C(c2ccc(OCCCO)cc2)O[C@@H]1c1ccccc1CN=[N+]=[N-]` had a composite z-score of -0.0894. As for `C[N+](C)(C)CCCC[C@@H]1NC(=O)[C@H]2C[C@@H](C(=O)O)[C@@H](c3cccc(OCCO)c3)N2C1=O`, the figure is 1.41; as for `C=CCN1Cc2ccccc2C[C@@]2(COC(c3ccc(OCCCO)cc3)=N2)C1=O`, 0.68; as for `[N-]=[N+]=NCc1ccccc1C[C@]1(C(N)=O)N=C(c2ccc(OCCCO)cc2)O[C@H]1c1ccccc1N=[N+]=[N-]`, 0.416. The result for `CC(C)N1C(=O)c2ccccc2[C@](C)(C(=O)NCCCN(C)C)[C@@H]1c1ccc(CO)cc1` reads -0.749; that for `COCCOC(=O)N1C(=O)[C@@]2(c3ccccc31)[C@H](C(=O)N1CCCCCCC1)[C@H]1C(=O)O[C@H](c3ccccc3)[C@H](c3ccccc3)N1[C@@H]2c1ccccc1OCCO`, 1.52. The result for `C=C(COC)C(=O)CC[C@@H](OC(=O)c1ccccc1-c1ccccc1C(=O)O)c1ccc(CO)o1` reads 0.399. Turning to `COCCn1c(C(=O)N2CCCC2)cc2c1C[C@H]1CN(C(=O)c3ccccc3)[C@@](Cc3ccc(OC)cc3)(C(=O)OC)[C@@H]21`, the composite z-score was 0.682.

With `COc1ccc([Si](C)(C)[C@H]2[C@H](CC(=O)N3CCC[C@H]3CO)O[C@@]3(C(=O)N(c4ccccc4)c4ccccc43)[C@@H]2C)cc1`, the composite z-score came to 0.051. Compound `C=CCC(OC(C)=O)[C@@H]1[C@@H](N(Cc2cc3ccccc3o2)C(=O)c2ccc(-c3ccccc3)cc2)c2cc(OCCCO)ccc2N1C(=O)Cc1ccc2ccccc2c1` (some centres undefined) had a composite z-score of -0.187. `C/C=C/[C@H](CCn1cc([C@H](O)c2ccccc2)nn1)[Si](C)(C)c1ccc(OC)cc1` returned a composite z-score of -1.72. The result for `CCCC[C@@H]1C[C@H]1[C@@H](NC(=O)c1ccccc1)c1ccccc1` reads 0.227; that for `O=C1OCCC=C[C@H]2OC34C=CCN(c5ccc6ccccc6c5)C(=O)[C@H]3N(CCCCCCO)C(=O)[C@@H]4C12` (some centres undefined), -0.917. As for `COc1ccc([Si](C)(C)[C@H]2[C@H](CC(=O)N(CCO)Cc3ccccc3)O[C@@]3(C(=O)N(Cc4cccc(N5C(=O)c6cccc7cccc5c67)c4)c4ccccc43)[C@@H]2C)cc1`, the figure is 0.303; as for `C=CCC(OC(C)=O)[C@@H]1[C@@H](N(Cc2cc3ccccc3o2)C(=O)c2cccc3ccccc23)c2cc(OCCCO)ccc2N1C(=O)Cc1ccc(OC)cc1` (some centres undefined), 0.579; as for `COC(=O)[C@@]1(Cc2ccc(OC)cc2)[C@H]2c3cc(C(=O)N4CCCC4)n(CCc4ccccn4)c3C[C@H]2CN1C(=O)c1ccccc1`, -0.396. As for `C=CCN1C(=O)[C@]2(Cc3ccccc31)N=C(c1ccc(OCCCO)cc1)O[C@@H]2c1ccccc1`, the figure is 0.439; as for `CCCC[C@H]1OB(O)C[C@H]2C1=C(C)Cn1c(=O)n(-c3ccccc3)c(=O)n12`, 0.662; as for `CCN(CC)c1ccc(N2CC=CC34O[C@@H]5C=CCOC(=O)[C@@H]5[C@H]3C(=O)N(CCCCCO)[C@@H]4C2=O)cc1` (some centres undefined), -1.22.

With `C#C[C@H]1Oc2ccccc2S(=O)(=O)N2CCC[C@@H]12`, the composite z-score is 0.712. In turn, `O=C1C[C@@](C(=O)O)(c2ccc([N+](=O)[O-])cc2)[C@@H](c2ccc(CO)cc2I)N1CC12CC3CC(CC(C3)C1)C2` had a composite z-score of 0.206. The result for `CCOC(=O)N1C(c2ccc(OCCCO)cc2)=NC(C(=O)OC)N1C(=O)OCC` (centres undefined) reads 1.39.
